HT1080-NT tox: qHTS for induction of synthetic lethality in tumor cells producing 2HG: qHTS for the HT-1080-NT fibrosarcoma cell line; HT-1080-NT fibrosarcoma viability, CellTiter-Glo ATP luminescence, 48 h; Potency, µM (highest dose often 46.1 µM), without a hit: at the top dose activity, negative = less viability, actives largely listed as cytotoxic; 360,000 tested, 1.6% active; AID 686970, 2013;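 also: NT is the 2HG producing partner of a matched IDH1 knockdown line; 0% = DMSO-treated cells and -100% = media-only wells without cells; nearly all actives have a fitted effect of over 55% in size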
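Luminescent CellTiter-Glo readout after 48 hours of compound exposure at 37 degrees C defined viability of HT-1080-NT cells. Activity was normalized to DMSO wells and cell-free media wells; concentration-response curves were fitted and assigned curve classes.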
MCF10A rereplic: A quantitative high throughput screen for small molecules that induce DNA re-replication in MCF 10a normal breast cells; 350,000 tested, 2.9% active; Potency, µM (highest dose often 46.1 µM), for inactives: at the top dose activity, positive = re-replication, most hits filed as activators; MCF 10A DNA re-replication, Hoechst nuclear intensity, 48 h; also: % of control where 0% means no effect; nearly all actives have a fitted effect of over 50% in size
KB-3-1 tox: qHTS assay for MDR1-selective chemotherapeutics: Primary screen using the parental adenocarcinoma cell KB-3-1 | KB-3-1 viability, CellTiter-Glo ATP luminescence, 72 h | Potency, µM (series often up to 46.1 µM), actives largely listed as cytotoxic | 400,000 tested, 1.4% active | AID 1347075, 2019; also: % is scaled to controls: 0 for no effect and ±100 for the full control effect; nearly all actives have a fitted effect of over 60% in size
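Using CellTiter-Glo luminescence, growth of non-resistant KB-3-1 adenocarcinoma cells is assessed 72 h after pin-tool compound addition at 37 °C. Normalized responses across the concentration series yield fitted curves.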
SW480 rereplic: A quantitative high throughput screen for small molecules that induce DNA re-replication in SW480 colon adenocarcinoma cells; SW480 DNA re-replication, Hoechst DNA content imaging, 48 h; Potency, µM (highest dose often 46.1 µM), for inactives: top-dose re-replication activation, actives largely listed as activators; 340,000 tested, 1.8% active; also: % of control where 0% means no effect; nearly all actives have a fitted effect of over 55% in size
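SW480 cells exposed to compounds for 48 hr at 37 C, 5% CO2, then Hoechst-stained 40 min. Nuclear DNA content imaged by fluorescence scanning (405 nm excitation, 500-530 nm emission); re-replication scored as increased high-intensity nuclei.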
KB-V1 MDR tox: qHTS assay for MDR1-selective chemotherapeutics: Primary screen using the drug-selected MDR subline cells KB-V1; 400,000 tested, 3.4% active; Potency, µM (doses to about 46.1 µM), hits mostly cytotoxic; KB-V1 MDR cells viability, CellTiter-Glo, 72 h; also: % is scaled to controls: 0 for no effect and ±100 for the full control effect; nearly all actives have a fitted effect of over 60% in size
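Potencies derive from concentration-effect curves fitted to normalized luminescence (CellTiter-Glo) of KB-V1 cells treated for 72 h at 37 degrees C in phenol-red-free DMEM containing 10% FBS.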
HT1080 IDH1KD tx: qHTS for induction of synthetic lethality in tumor cells producing 2HG: qHTS for the HT-1080-IDH1KD cell line | 360,000 tested, 2% active | AID 686971, 2013 | HT-1080 IDH1 knockdown viability, ATP luminescence, 48 h | Potency, µM (series often up to 46.1 µM), without a hit: at the highest dose activity, negative = toxicity, actives largely listed as cytotoxic;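 also: 0% = DMSO wells and -100% = cell-free medium wells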
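IDH1KD HT-1080 cells, 750/well, RPMI + 5% FBS; compound pinned after 2 h settling; 48 h, 37 °C; CellTiter-Glo luminescence; % activity normalised to DMSO and no-cell wells; curves fitted, classed by r2 and efficacy.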
* hit, by the source's call; i = inactive; ? = inconclusive; . = not tested or not shown; [ ] = dose if it differs, or a comment. Hits are enriched below; roughly 8% of the tested compounds scored in any of these assays. Calls follow the shape of the dose curve; as a rule, active = well fitted curve in the direction sought with a large enough effect; inconclusive = small, poorly fitted or top-dose-only effect, or another doubt; inactive = no such curve, though single readings can be large; an effect the other way counts as inactive or inconclusive. Potency is read from the fitted curve at half-maximal effect.

SMILES	HT1080-NT tox	MCF10A rereplic	KB-3-1 tox	SW480 rereplic	KB-V1 MDR tox	HT1080 IDH1KD tx
COc1ccc(CNC(=O)CCC(=O)N2CC3CCCN3c3ccccc32)cc1 (centres undefined)	.	.	i	.	i	.
c1ccc(-c2nc(N3CCCC3)nc3ccccc23)cc1	0.3%	23.1µM*	i	18.4µM*	i	-22.6%
CN(C)[C@H]1C(=O)C(C(=O)NCN2CCCC2)=C(O)[C@]2(O)C(=O)C3=C(O)c4c(O)cccc4[C@@](C)(O)[C@H]3C[C@@H]12	.	-1.7%[20.6 µM]	.	-1.2%[20.6 µM]	.	.
Cc1ccc(CNC(=O)CSc2nc3c(sc4ccccc43)c(=O)n2CCCC(=O)NCCO)cc1	.	.	i	.	i	.
COc1ccccc1CN(C)C(=O)c1cc(-c2cccs2)nc2ccccc12	?	18.4µM*	?	9.6%	?	?
Cc1ccccc1-n1c(SCC(=O)N2CCN(c3ccccc3)CC2)nnc1-c1ccncc1	8.3%	14.2%	i	0.3%	3.66µM*	1.6%
Cc1cc(C)c(S(=O)(=O)c2ccccc2)c(Cl)n1	-1.0%	-1.9%	i	-5.1%	i	-0.1%
O=C(N/N=C/c1cccc(F)c1)c1cc(-c2ccco2)nc2ccccc12	?	?	?	?	?	16.4µM*
COc1ccc(OC)c(NC(=O)CSc2nnc(-c3ccco3)n2-c2ccccc2)c1	-2.0%	1.3%	i	3.66µM*	?	-4.7%
Cc1ccc2cccc(NC(=O)COc3ccccc3[N+](=O)[O-])c2n1	.	.	i	.	i	.
CCc1oc2ccccc2c1C(=O)CCN1CCCCC1	-6.2%	9.2µM*	i	11.5%	i	-9.1%
CC(C)c1ccc(NC(=O)Cn2c(=O)n(Cc3nc(-c4ccccc4)no3)c(=O)c3cc4c(cc32)OCO4)cc1	.	.	i	.	i	.
COc1ccc(-c2ncccc2O)cc1	14.4%	-2.1%	i	2.1%	i	10.7%
CCc1c(C)nc2ncnn2c1N1CCC(C(=O)NCc2cccc(OC)c2)CC1	4.7%	0.1%	?	-7.9%	23.1µM*	?
Cc1ccc(-c2nnc(N3CCCCCC3)c3ccccc23)cc1	-8.1%	?	23.1µM*	9.5%	?	0.5%
Cc1nc(SC(C(N)=O)c2ccccc2)c(C#N)c(C)c1C (centres undefined)	-1.5%	-6.2%	i	-7.0%[9.22 µM]	i	-16.3%
CCCN(CCC)CCNC(=O)Cn1ncc2c([nH]c3ccc(C)cc32)c1=O	.	.	i	.	i	.
Cc1cc(/C=N/n2cnnc2)c(C)n1-c1ccc(C(=O)O)cc1	0.1%	-4.8%	i	-4.0%	i	4.9%
C/C(=N\N=C(N)N)c1ccc(Cl)c(Cl)c1	23.1µM*	?	i	?	?	18.4µM*
CCOC(=O)c1c(C)[nH]c(C(=O)COC(=O)c2ccc(O)cc2)c1C	-17.8%	-12.6%	i	3.1%	?	-3.4%
COc1cc(OC)c(NS(=O)(=O)c2c(C)nc3sc(C)cn3c2=O)cc1Cl	.	.	i	.	i	.
O=C(N/N=C/c1ccccc1OC(=O)c1ccc2c(c1)OCO2)c1ccccc1	-2.2%	20.6µM*	i	?	i	-19.5%
O=C1CCCc2c1[nH]c1ccc(CN3CCCCC3)cc21	?	14.9%	i	-0.6%	?	10µM*
O=C(OCCC12CC3CC(CC(C3)C1)C2)c1ccc(NCc2cc(O)ccc2O)cc1	6.51µM*	?	14.6µM*	?	?	7.31µM*
CN(C)c1ccc(/C=C2/C[N+](C)(C)C/C(=C/c3ccc(N(C)C)cc3)C2=O)cc1	?	?	16.4µM*	?	i	16.4µM*
SMILES	HT1080-NT tox	MCF10A rereplic	KB-3-1 tox	SW480 rereplic	KB-V1 MDR tox	HT1080 IDH1KD tx
O=c1cc(CSc2ccc(Cl)cc2)nc(-c2ccccn2)[nH]1	-16.7%	?	13µM*	17.9%	i	-29.2%
CCc1ccc(NS(=O)(=O)c2cc(-c3cnc(C4CC4)o3)ccc2C)cc1	.	.	i	.	?	.
Cc1cc2c(cc1C)N[C@]1(C[C@H]3CCCC(=O)N4CC[C@@H](C1)[C@@H]34)C(=NCc1ccccc1)N2	.	.	i	.	i	.
CC(=O)Nc1ccc(N2C(=O)CSC2c2c(F)cccc2Cl)cc1 (centres undefined)	-4.8%	9.3%	?	-15.4%	i	-11.5%
COc1ccc(-n2ccnc2SCC(=O)Nc2cc(C)on2)cc1	1.7%	14.5%	i	?	?	-25.1%
CCCOc1ccc(F)cc1-c1cc(C(=O)Nc2ccc(C(C)C)cc2)[nH]n1	?	.	?	.	i	23.1µM*
COc1ccccc1CNc1nc2c(S(=O)(=O)c3ccc(C)c(C)c3)nnn2c2ccc(Cl)cc12	.	.	i	.	i	.
CCn1c(CSc2nc(C)cc(C)n2)nnc1SCC(=O)N1CCCc2ccccc21	7.0%	1.9%	i	-9.2%	20.6µM*	-3.4%
CC(C)(C)C1CCC(=NNc2nc3ccccc3[nH]2)CC1 (centres undefined)	-19.2%	14.1%	i	16.4µM*	i	?
CCC(C(=O)Nc1ccccc1F)n1nc(C)c2c(C)n(-c3ccccc3)nc2c1=O (centres undefined)	-8.6%	4.0%	i	29.1µM*	i	-13.7%
C[C@H](O)[C@@H]1CN2CCc3c([nH]c4ccc(-c5ccc6c(c5)OCO6)cc34)[C@@H]2C[C@@H]1N(C)C(=O)Nc1ccc(F)cc1	?	.	5.8µM*	.	?	20.6µM*
O=Nc1ccc(O)c2ncccc12	11.6µM*	13.3%	20.6µM*	?	23.1µM*	?
O=C(c1cc2c(c(-c3cccc(-c4ccc(F)cc4)c3)n1)[C@H](CCO)N(C(=O)c1ccc3c(c1)OCO3)C2)N1CCOCC1	20.6µM*	.	i	.	?	?
Cc1ccccc1N/C(SCc1ccc(Cl)cc1)=C(/C#N)C(=O)NCc1ccco1	?	18.8%	?	?	11.6µM*	?
Cn1nnnc1Sc1ncnc2scc(-c3cccc4ccccc34)c12	.	?	16.4µM*	7.2%	i	.
